This excerpt belongs to a sample that is enriched for hits.
KDM5B inhibitor – inhibitors of human KDM5B histone demethylase | Q9UGL1 | KDM5B demethylase, FDH-coupled NADH fluorescence (FDH is formaldehyde dehydrogenase) | Potency, µM (highest dose often 57.7 µM), usual class: inhibitors | hit rate 2.6% among 220,000 | AID 1347165; active means well fitted inhibition curve with a large enough effect; further: 0% is about no effect; nearly all actives have a fitted effect of over 70% in size
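Here, H3K4me3 peptide (12.5 µM in substrate mix) is demethylated by KDM5BΔAP, 200 nM final, after 10 min compound exposure. Formaldehyde product is coupled through FDH (0.25 U/mL in mix) to NADH fluorescence; 30-min ΔRFU feeds dose-response curves.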
Active calls of the source: *. Potency means the concentration at half of the fitted maximal effect.

Results for CCC(=O)NC1CCN(c2cnn(C)c(=O)c2)CC1 ?
KDM5B inhibitor: inactive

How did Cc1ocnc1C(=O)NC1CC(c2nnc(Cn3cccn3)n2C)C1 (stereo not given) do in these assays?
KDM5B inhibitor: inactive

What do the screens show for `COCC(=O)N[C@@H]1CN(Cc2ccccc2)C[C@H]1CN(C)C`?
KDM5B inhibitor: inactive

What do the screens show for `Cc1oc(-c2ccccc2)nc1CSc1nc2ccncc2[nH]1`?
KDM5B inhibitor: inactive

What do the screens show for `CC1(COc2ccccc2)COc2ccc(C(=O)NC3CCC(O)CC3)cc2N1` (stereo not given)?
KDM5B inhibitor: 31.6µM*

Results for Cc1ccc(CNC(=O)N2C[C@@H](F)C[C@H]2C(=O)N2CCc3ccccc3C2)cc1 ?
KDM5B inhibitor: inactive

How did O=C(NCCCc1ccccc1)c1ccc2nccn2c1 do in these assays?
KDM5B inhibitor: 35.5µM*

Results for Cc1cnc(C(=O)N[C@@H]2CCC[C@@H]2C(=O)NCc2ccc(OC(C)C)cc2)cn1 ?
KDM5B inhibitor: inactive

How did CC(NC(=O)Cc1csc2nc(-c3ccc(F)cc3)cn12)c1cccs1 (stereo not given) do in these assays?
KDM5B inhibitor: inactive

Results for COc1ccc(CC(=O)N[C@H]2[C@H](O)[C@H](O)C[C@@H]2c2ccc(C(F)(F)F)nc2)cc1 ?
KDM5B inhibitor: inactive

What do the screens show for `Cn1cc(C(=O)NCCNC(=O)Cc2ccccc2)c2ccccc21`?
KDM5B inhibitor: inactive

How did COc1ccc(OC)c(NC(=O)CN2C(=O)CCc3cc(S(=O)(=O)N4CCCCC4)ccc32)c1 do in these assays?
KDM5B inhibitor: inactive

Results for CCc1nc(-c2c3n(c(=O)n(Cc4ccc(C#N)cc4)c2=O)CCCC3)no1 ?
KDM5B inhibitor: inactive

How did COc1ccc(Cn2c(=O)c3oc4ccccc4c3n(CC(=O)Nc3cc(C)cc(C)c3)c2=O)cc1 do in these assays?
KDM5B inhibitor: inactive

How did CCC(CC)N(CC)C(=O)CC1COc2ccc(C(=O)N(C)C)cc2N1C (stereo not given) do in these assays?
KDM5B inhibitor: inactive

Results for CN(C)C(=O)c1cc(Br)cn2ccnc12 ?
KDM5B inhibitor: 35.5µM*

How did O=C(Cc1cccc2ccccc12)N1C[C@@H](CO)[C@H](c2ccccn2)C1 do in these assays?
KDM5B inhibitor: inactive

Results for COc1ccc(-c2nc3c(c(=O)[nH]2)CCN(C(=O)c2ccccc2OC(F)(F)F)C3)cc1 ?
KDM5B inhibitor: inactive

Results for CC(C)c1ccccc1NC(=S)NNC(N)=O ?
KDM5B inhibitor: inactive

What do the screens show for `Fc1ccc(-c2nnc(N3CCOCC3)c3ccccc23)cc1F`?
KDM5B inhibitor: inactive

How did COc1cc(OC)cc(C(=O)N2CCc3cn(C)c4cccc(c34)C2)c1 do in these assays?
KDM5B inhibitor: inactive

Results for Cc1ccc(-c2nccn3cc(C(=O)NCC(C)C)nc23)cc1 ?
KDM5B inhibitor: inactive

What do the screens show for `COc1ccccc1CNC(=O)c1csc(NCc2ccccc2)n1`?
KDM5B inhibitor: inactive

What do the screens show for `c1ccc(Nc2cc3c(cn2)CN(Cc2ccsc2)CCN3)cc1`?
KDM5B inhibitor: 39.8µM*

How did CCNc1ncc(C(=O)NC2CC(c3nnc(CO)n3CC)C2)cn1 (stereo not given) do in these assays?
KDM5B inhibitor: 25.1µM*

What do the screens show for `O=C(c1ccc(F)cc1)N1CCN(c2ccc([N+](=O)[O-])cc2-n2cccc2)CC1`?
KDM5B inhibitor: inactive

How did Cc1[nH]c(=O)[nH]c(=O)c1/C=N/NC(=O)[C@H](C)N do in these assays?
KDM5B inhibitor: inactive

What do the screens show for `CN(C)C[C@@H]1CN(Cc2ccncc2)C[C@H]1NC(=O)c1ccc(Cl)cc1`?
KDM5B inhibitor: 20µM*

What do the screens show for `COc1ccc(OC)c(NC(=O)Cn2c(=O)n(Cc3nc(C)no3)c(=O)c3ccccc32)c1`?
KDM5B inhibitor: inactive

What do the screens show for `Cc1nn(CC(=O)NCc2ccco2)c(=O)c2nn(-c3ccccc3)c(C)c12`?
KDM5B inhibitor: inactive

How did CC(=O)N1CCCc2cc(S(=O)(=O)N3CCCC(C(=O)Nc4cc(Cl)ccc4C)C3)ccc21 (stereo not given) do in these assays?
KDM5B inhibitor: inactive

Results for COc1ccccc1-c1nc(N2CCOCC2)cc2c1CN(c1ccccc1)C2=O ?
KDM5B inhibitor: 35.5µM*

What do the screens show for `Cc1nc2ncnn2c(N2CCCC2)c1Cc1ccccc1`?
KDM5B inhibitor: inactive

What do the screens show for `COC(=O)c1ccc(NC(=O)C(C)N2Cc3ccccc3C2=O)cc1` (stereo not given)?
KDM5B inhibitor: inactive

Results for Cc1ccc(C)c(-c2cc3c(=O)n(CCNC(=O)c4ccccc4F)ccn3n2)c1 ?
KDM5B inhibitor: inactive

What do the screens show for `COc1ccc(Cn2c(CCC(=O)Nc3ccc(C)c(C)c3)nc3cccnc32)cc1`?
KDM5B inhibitor: inactive

What do the screens show for `O=C(NC1CC(=O)N(c2cccc(F)c2)C1)c1cccs1` (stereo not given)?
KDM5B inhibitor: inactive

What do the screens show for `CC(C)CCNC(=O)c1n[nH]c(=O)c2ccccc12`?
KDM5B inhibitor: inactive

Results for Cc1cc(=O)n(CC(=O)Nc2cccc(C#N)c2)c(-c2ccc(F)cc2)n1 ?
KDM5B inhibitor: inactive

How did Cc1nc(N2CCCCC2)cc(N2CCN(C(=O)c3ccccc3C(F)(F)F)CC2)n1 do in these assays?
KDM5B inhibitor: inactive

How did N#Cc1cccc(NC(=O)N2CCc3c(nc(-c4ccc(F)cc4)[nH]c3=O)C2)c1 do in these assays?
KDM5B inhibitor: 20µM*

Bioassay records as filed in PubChem.
